Drawing on PubChem BioAssay (Tox21), this text covers Potency and outcome for 7 compounds.

“And” between values parts separate entries of the source, which are not always exact repeats. Equal entries are not always repeated. Inconclusive results are not listed. The source made the active and inactive calls. Unless noted, calls come from the whole dose curve; as a rule, active = well fitted curve in the direction sought with a large enough effect in the repeat runs; inconclusive = weak or mixed curves; inactive = no such curve, though single readings can be large; an effect the other way counts as inactive or inconclusive.

The nature of experiment [1]: A CellTox Green Cytotoxicity Assay to monitor cytotoxicity in HEK293 cells - 32 hour (AID 1224881). Note: nearly all actives have a fitted effect of over 40% in size. Note: potency is the fitted concentration of half-maximal effect. The procedure, abridged:
(§1)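 HEK293 cells premixed with CellTox Green dye were seeded at 600 cells/well and left 5 h at 37 C/5% CO2 before pin transfer of 23 nL compound in DMSO. Fluorescence from dye bound to dead-cell DNA was read during 40 h treatment.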

Experiment [2] can be described thus: A CellTox Green Cytotoxicity Assay to monitor cytotoxicity in HepG2 cells - 0 hour (AID 1224882). Note: nearly all actives have a fitted effect of over 35% in size. The procedure, abridged: (§2)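 HepG2 cells were seeded together with the CellTox Green dye at 600 cells/well, left 5 h at 37 C/5% CO2, then given compounds in DMSO. Fluorescence from dye bound to dead-cell DNA was read repeatedly over 40 h of treatment at 37 C.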
A short description of experiment [3]: A CellTox Green Cytotoxicity Assay to monitor cytotoxicity in HepG2 cells - 32 hour (AID 1224883). Note: nearly all actives have a fitted effect of over 50% in size. Note: potency is the fitted concentration of half-maximal effect. The procedure, abridged: as §2
Experiment [4] is described as follows: A CellTox Green Cytotoxicity Assay to monitor cytotoxicity in HEK293 cells - 8 hour (AID 1224884). Note: nearly all actives have a fitted effect of over 35% in size. In a few lines:
as §1

Experiment [5] in a line: qHTS RealTime-Glo MT Cell Viability Assay in HepG2 cells - 16 hour (AID 1224885). Note: nearly all actives have a fitted effect of over 50% in size. The procedure, abridged: (§3)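 Cells + NanoLuc/prosubstrate dispensed (600 cells/well) → 5 h at 37 C/5% CO2 → compounds in DMSO transferred → 40 h incubation at 37 C, luminescence read at 0, 8, 16, 24, 32, 40 h.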
Background: qHTS replaces the single test concentration by a dilution series.

Experiment [6] can be described thus: qHTS RealTime-Glo MT Cell Viability Assay in HEK293 cells - 8 hour (AID 1224887). Note: nearly all actives have a fitted effect of over 50% in size. Note: potency is the fitted concentration of half-maximal effect. In a few lines: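 HEK293 cells mixed with RealTime-Glo reagents (NanoLuc plus cell-permeant prosubstrate) at 600 cells/well, preincubated 5 h at 37 C/5% CO2, then given 23 nL compound in DMSO. Nonlytic luminescence from viable cells was read at 0, 8, 16, 24, 32 and 40 h.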
Experiment [7] in a line: A CellTox Green Cytotoxicity Assay to monitor cytotoxicity in HEK293 cells - 16 hour (AID 1224888). Note: nearly all actives have a fitted effect of over 35% in size. The procedure, abridged:
as §1

Experiment [8] can be described thus: qHTS RealTime-Glo MT Cell Viability Assay in HepG2 cells - 0 hour (AID 1224889). Note: nearly all actives have a fitted effect of over 50% in size. In a few lines:
as §3

The nature of experiment [9]: A CellTox Green Cytotoxicity Assay to monitor cytotoxicity in HepG2 cells - 8 hour (AID 1224890). Note: nearly all actives have a fitted effect of over 45% in size. In a few lines: as §2
Experiment [10] is described as follows: qHTS assay to identify small molecule antagonists of the estrogen receptor alpha (ER-alpha) signaling pathway using the BG1 cell line in the presence of 0.1 nM 17-beta-estradiol - cell viability counter screen (AID 1259241). Note: nearly all actives have a fitted effect of over 40% in size. The procedure, abridged:
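Viability in VM7Luc4E2 cells after 22 hr compound exposure under 0.1 nM 17beta-estradiol stimulation, by CellTiter-Fluor.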

Experiment [11] can be described thus: qHTS assay to identify small molecule antagonists of the androgen receptor (AR) signaling pathway using the MDA cell line in the presence of 0.5 nM R1881 - cell viability counter screen (AID 1259242). Note: nearly all actives have a fitted effect of over 45% in size. The procedure, abridged:
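MDA-kb2 cells (human breast carcinoma, stably carrying MMTV-luciferase reporter) were exposed to compounds with 0.5 nM R1881 (final) for 16 hr at 37C, 0% CO2; viability then read as live-cell protease fluorescence (CellTiter-Fluor, 30 min) in the same wells.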

Experiment [12] in a line: qHTS assay to identify small molecule HDAC inhibitors (AID 1259364). Note: top concentration of the series differs between compounds; nearly all actives have a fitted effect of over 45% in size. The procedure, abridged: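 Wild-type HCT-116 cells were plated overnight, exposed to compounds for 2 h at 37 °C, then given HDAC-Glo class I/II luminogenic reagent for 30 min at room temperature before luminescence was read.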
A short description of experiment [13]: qHTS assay to identify small molecule HDAC inhibitors - cell viability counter screen (AID 1259365). In a few lines: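 Cytotoxicity was gauged in wild-type HCT-116 cells after a brief 2hr treatment with DMSO-dissolved compounds at 37C and 5% CO2, using CellTiter-Glo luminescence developed for 30min at room temperature.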
The nature of experiment [14]: qHTS assay to identify small molecule agonists of the sonic hedgehog signaling (Shh) pathway - cell viability counter screen (AID 1259366). Note: nearly all actives have a fitted effect of over 50% in size. In a few lines: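 Stable Gli1-Luc NIH/3T3 clone, 2,000 cells/well. Compound exposure 24hr at 37C. Read-out: CellTiter-Fluor fluorescence.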
Experiment [15] is described as follows: qHTS assay to identify small molecule antagonists of the sonic hedgehog signaling (Shh) pathway - cell viability counter screen (AID 1259367). Note: nearly all actives have a fitted effect of over 55% in size. Note: potency is the fitted concentration of half-maximal effect. In a few lines: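 NIH/3T3-derived Gli1-Luc reporter cells (2,000 per well) rested 4 hr at 37 C, then received DMSO compounds plus conditioned medium. After 23 hr of treatment, CellTiter-Fluor was added for 1 hr at 37C and fluorescence read.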

Experiment [16] is described as follows: qHTS assay to identify small molecule agonists of the sonic hedgehog signaling (Shh) pathway (AID 1259368; calls by dose curve; note: series mostly up to about 92 µM; nearly all actives have a fitted effect of over 15% in size). In a few lines:
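NIH/3T3-derived 3T3Gli1-Luc cells carrying a stably integrated Gli1 response element–firefly luciferase reporter were plated, left 4 hr at 37 C, then given compounds in DMSO for 24 hr. Luminescence was read 30 min after adding luciferase reagent.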

Experiment [17] in a line: qHTS RealTime-Glo MT Cell Viability Assay in HEK293 cells - 24 hour (AID 1224886). Note: nearly all actives have a fitted effect of over 50% in size. Note: potency is the fitted concentration of half-maximal effect. In a few lines: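 Tox21 10K qHTS, HEK293, 600 cells/well, RealTime-Glo reagent co-dispensed with cells; 5 h preincubation, compound by pintool, 37 C, luminescence at 0–40 h.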
Experiment [18] concerns the target Androgen receptor (Homo sapiens) (UniProt P10275). Put plainly: qHTS assay to identify small molecule antagonists of the androgen receptor (AR) signaling pathway using the MDA cell line in the presence of 0.5 nM R1881 (AID 1259243). The procedure, abridged:
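MDA-kb2 human breast carcinoma cells carrying an MMTV-luciferase reporter (AR- and GR-responsive) were plated, rested 5 hr at 37C, dosed with compounds, then stimulated with 0.5 nM R1881 (final) for 16 hr; luminescence was read after ONE-Glo.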

Experiment [19] in a line: qHTS assay to identify small molecule phospholipidosis (PLD) inducers (AID 1259344; active = well fitted curve in the direction sought with a large enough effect; an effect the other way counts as inactive or inconclusive). In a few lines:
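HepG2 cells on collagen I, attached 4 h at 37 C, were co-treated with compound and LipidTOX Red dye for 24 h at 37 C, then fixed with paraformaldehyde plus Hoechst 33342 and imaged by high-content microscopy for phospholipid accumulation.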

In experiment [20] the target is Estrogen receptor (Homo sapiens) (UniProt P03372). Put plainly: qHTS assay to identify small molecule antagonists of the estrogen receptor alpha (ER-alpha) signaling pathway using the BG1 cell line in the presence of 0.1 nM 17-beta-estradiol (AID 1259244). Note: nearly all actives have a fitted effect of over 50% in size. In a few lines: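 VM7Luc4E2 cells (endogenous full-length ER-alpha, stable 4xERE-luciferase) were grown 5 days in phenol red-free medium with charcoal-stripped FBS, then exposed 22 h at 37C to compounds plus 0.1 nM (final) 17beta-estradiol; ONE-Glo luminescence read-out.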
Estrogen receptor (Homo sapiens), sequence (P03372 whole entry, looked up): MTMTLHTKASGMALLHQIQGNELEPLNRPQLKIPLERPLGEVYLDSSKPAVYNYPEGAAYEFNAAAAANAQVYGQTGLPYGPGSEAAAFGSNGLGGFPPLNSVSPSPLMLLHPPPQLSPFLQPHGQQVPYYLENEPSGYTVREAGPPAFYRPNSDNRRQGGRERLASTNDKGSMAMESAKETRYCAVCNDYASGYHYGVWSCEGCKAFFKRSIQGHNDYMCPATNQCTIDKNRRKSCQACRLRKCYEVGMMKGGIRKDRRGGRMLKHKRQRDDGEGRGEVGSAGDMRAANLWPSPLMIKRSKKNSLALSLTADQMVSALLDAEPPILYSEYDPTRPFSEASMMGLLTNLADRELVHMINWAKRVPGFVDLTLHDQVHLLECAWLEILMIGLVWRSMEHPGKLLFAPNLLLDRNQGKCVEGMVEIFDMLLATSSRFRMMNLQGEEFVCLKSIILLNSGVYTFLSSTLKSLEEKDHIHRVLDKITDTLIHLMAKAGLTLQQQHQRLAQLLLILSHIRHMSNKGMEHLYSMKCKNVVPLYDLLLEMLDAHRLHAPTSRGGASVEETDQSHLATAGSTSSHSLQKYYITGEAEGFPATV

Androgen receptor (Homo sapiens), sequence (P10275 whole entry, looked up): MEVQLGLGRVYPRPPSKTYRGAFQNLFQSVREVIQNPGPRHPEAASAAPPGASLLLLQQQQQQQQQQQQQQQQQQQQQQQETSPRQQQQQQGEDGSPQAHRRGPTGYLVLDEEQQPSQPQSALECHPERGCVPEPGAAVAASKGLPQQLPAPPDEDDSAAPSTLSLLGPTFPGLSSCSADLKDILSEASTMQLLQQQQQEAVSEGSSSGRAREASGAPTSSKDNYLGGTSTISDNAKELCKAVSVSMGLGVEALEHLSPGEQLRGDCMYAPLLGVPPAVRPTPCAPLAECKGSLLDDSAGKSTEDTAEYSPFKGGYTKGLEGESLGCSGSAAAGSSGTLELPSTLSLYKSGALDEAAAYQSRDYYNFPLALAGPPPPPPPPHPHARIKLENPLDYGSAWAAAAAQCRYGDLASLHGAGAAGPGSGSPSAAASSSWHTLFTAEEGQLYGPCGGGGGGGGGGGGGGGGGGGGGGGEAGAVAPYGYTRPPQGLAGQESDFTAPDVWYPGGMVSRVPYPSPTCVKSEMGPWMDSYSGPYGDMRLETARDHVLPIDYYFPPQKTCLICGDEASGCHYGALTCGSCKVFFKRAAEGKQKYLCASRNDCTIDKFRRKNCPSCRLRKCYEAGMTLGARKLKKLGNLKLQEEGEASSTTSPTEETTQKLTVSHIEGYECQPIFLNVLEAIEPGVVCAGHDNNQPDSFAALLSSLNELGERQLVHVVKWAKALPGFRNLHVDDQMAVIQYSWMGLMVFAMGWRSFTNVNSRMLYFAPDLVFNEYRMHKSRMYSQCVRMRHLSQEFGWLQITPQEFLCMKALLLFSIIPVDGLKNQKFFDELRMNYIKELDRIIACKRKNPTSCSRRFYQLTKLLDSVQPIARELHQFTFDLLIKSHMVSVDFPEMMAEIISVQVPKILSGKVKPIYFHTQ

`CCCCn1cc[n+](C)c1` (tested in a mixture with another compound): the Potency entry in experiment [1], in experiment [2], in experiment [3], in [4], in experiment [5] and in experiment [6] was “inactive” in each case. For the same compound, the Potency entry in experiment [7], in experiment [8], in experiment [9], in [10], in experiment [11] and in experiment [12] was “inactive” in each case. The Potency result in experiment [13], in experiment [14], in experiment [15] and in experiment [16] was “inactive” in each case.

On to `[O]=[Cr](=[O])([OH])[O][Cr](=[O])(=[O])[OH]`, for which the Potency entry in experiment [1], in experiment [2], in experiment [4], in experiment [7], in [8] and in experiment [9] was “inactive” throughout. Also, the Potency entry in experiment [10], in experiment [11], in experiment [12], in [13] and in experiment [16] was “inactive” throughout. Further, the Potency in experiment [3] was 12.4 µM (active); in experiment [17], 12.4 µM (active) and 6.9 µM (active); in experiment [18], 30.9 µM (active) and 54.4 µM (active); in experiment [15], 21.9 µM (active) and 30.6 µM (active). Further, the compound was called inactive in experiment [19].

Take `Oc1cc(Cl)cc(Cl)c1`: the Potency in experiment [1] is 49.5 µM (active). Besides, the Potency result in experiment [2], in experiment [3], in experiment [4], in experiment [5], in experiment [8] and in experiment [9] was “inactive” throughout. Besides, the Potency entry in experiment [10], in experiment [11], in experiment [20], in experiment [12], in [13] and in experiment [14] was “inactive” each time. Moreover, the Potency entry in experiment [15] and in [16] was “inactive” throughout.

As for `COc1ccc(Cc2nccc3cc(OC)c(OC)cc23)cc1OC`, the Potency entry in experiment [1], in experiment [2], in experiment [3], in experiment [4], in experiment [7] and in experiment [8] was “inactive” in each case. The Potency result in [9], in experiment [10], in experiment [12], in [13], in experiment [15] and in experiment [16] was “inactive” each time. Also, the results for the Potency in [17], in experiment [6] and in experiment [18] were 4.77 µM (active), 4.77 µM (active) and 6.68 µM (active), respectively. Moreover, the compound was called inactive in experiment [19].

Take `COP(=S)(OC)Oc1ccc([N+](=O)[O-])c(C)c1`: the Potency entry in experiment [1], in experiment [2], in experiment [3], in experiment [4], in experiment [5] and in experiment [6] was “inactive” throughout. Besides, the Potency entry in experiment [8], in experiment [9], in [10], in experiment [11], in experiment [20] and in [12] was “inactive” throughout. In addition, the Potency result in experiment [13], in experiment [14] and in [16] was “inactive” throughout.

For `Cc1cc2c3c(c1)C(c1ccccc1)=N[C@@H](NC(=O)c1ccncc1)C(=O)N3CC2`, the Potency result in [1], in [2], in experiment [3], in experiment [4], in [5] and in [6] was “inactive” in each case. The Potency entry in experiment [7], in [9], in experiment [10], in experiment [11], in experiment [20] and in experiment [12] was “inactive” each time. Further, the Potency entry in [13], in experiment [14], in experiment [15] and in experiment [16] was “inactive” each time.

With `CCCCC(CC)COC(=O)c1ccccc1C(=O)OCC(CC)CCCC` (configuration not stated), the Potency entry in experiment [1], in [2], in [3], in [5], in experiment [17] and in experiment [6] was “inactive” throughout. The Potency entry in experiment [7], in experiment [8], in experiment [9], in [10], in experiment [11] and in [20] was “inactive” each time. The Potency entry in [12], in experiment [13], in experiment [14], in experiment [15] and in experiment [16] was “inactive” each time. The compound was classed as inactive in [19].
